High-throughput results: PubChem BioAssay, National Center for Advancing Translational Sciences (NCATS)
The list is not random: actives were taken first. Their share in the collection is about 7.3%.
FMDV antiviral: High Throughput Screening for Foot and Mouth Disease Virus Antivirals. FMDV antiviral cell-based qHTS. AID 1159524, 2015. Potency, µM (series often up to 57.9 µM), for the others: top-dose activity change, negative = inhibition, actives largely listed as inhibitors. hit rate 1.2% among 410,000; calls by dose curve; tested in HEK293T cells; note: read-out not given here; potency is the fitted concentration of half-maximal effect; nearly all actives have a fitted effect of over 45% in size
AmpC detergent: qHTS Inhibitors of AmpC Beta-Lactamase (assay with detergent); hit rate 0.041% among 370,000; Potency, µM (top dose mostly 114 µM), inactives show at the highest dose activity change, negative = inhibition, usual class: inhibitors; AmpC hydrolysis of nitrocefin, absorbance 480 nm, 0.01% Triton; P00811;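 note: potency is the fitted concentration of half-maximal effect; 0% = no-compound wells and -100% = no-enzyme wells; nearly all actives have a fitted effect of over 25% in size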
Target sequence (P00811 whole entry, looked up): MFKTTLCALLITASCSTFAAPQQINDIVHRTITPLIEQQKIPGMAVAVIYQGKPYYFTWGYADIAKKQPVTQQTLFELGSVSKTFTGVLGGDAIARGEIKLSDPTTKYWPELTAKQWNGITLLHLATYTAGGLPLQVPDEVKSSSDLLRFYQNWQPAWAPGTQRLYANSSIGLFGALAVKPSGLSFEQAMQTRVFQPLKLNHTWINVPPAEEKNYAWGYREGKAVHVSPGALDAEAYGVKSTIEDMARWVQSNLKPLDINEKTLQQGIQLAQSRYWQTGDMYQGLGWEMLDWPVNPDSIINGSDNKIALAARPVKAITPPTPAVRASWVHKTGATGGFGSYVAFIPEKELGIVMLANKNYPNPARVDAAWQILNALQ
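AmpC (5.3 nM in the dispensed reagent) in 20 mM phosphate pH 7.0 with 0.01% (detergent screen) or 0.0001% Triton X-100 was preincubated with compounds for 15 min at room temperature. Nitrocefin was then added from an 800 uM solution, and hydrolysis was followed at 480 nm.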
HCMV inh: qHTS Assay for inhibitors of the human cytomegalovirus (HCMV) | activity change, negative = inhibition, % at 57.5 µM | HFF cells, HCMV-luciferase reporter, 72 h; stronger effect = lower value | AID 1259415, 2018 | hit rate 4.5% among 410,000; in the data active = activity change below about -60%; inconclusive = no clear call, values can overlap the other calls; inactive = above about -39%
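Human foreskin fibroblasts infected with luciferase-reporter HCMV at MOI 1 PFU/cell, compounds at two doses. Luciferase measured 72 h post infection; normalized to buffer-only basal and Salinomycin (10uM) controls.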
HCV inhibitor: qHTS Assay for Inhibitors of Hepatitis C Virus (HCV) | hit rate 3.4% among 340,000 | Huh7.5.1 HCVcc-Cre infection, luciferase reporter, 44 h | Potency, µM (series often up to 41.8 µM), for the others: at the top dose activity change, negative = inhibition, hits mostly inhibitors | AID 651820, 2012; note: potency is the fitted concentration of half-maximal effect
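Reporter virus HCVcc-Cre (~0.5 moi) infects cells exposed to compound; seeding density 1,000 cells/well with 4 h settling beforehand. Luminescence, 15 sec read, taken 44 h post-infection following a 15 min RT substrate incubation.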
AmpC inh no detg: qHTS Inhibitors of AmpC Beta-Lactamase (assay without detergent); P00811; AmpC nitrocefin hydrolysis, absorbance 480 nm, 0.0001% Triton; Potency, µM (titrated, usually from 57.1 µM), for the others: top-dose activity change, negative = inhibition, usual class: inhibitors; hit rate 0.52% among 330,000; AID 485341, 2010;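 note: potency is the fitted concentration of half-maximal effect; plate controls were no compound for no effect and no enzyme for full effect; nearly all actives have a fitted effect of over 20% in size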
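20 mM phosphate pH 7.0 + 0.01% (detergent screen) or 0.0001% Triton X-100; 5.3 nM AmpC reagent; cpd preinc 15 min RT; nitrocefin (800 uM stock) to start; A480 q20 s × 4 min; Activity was normalised to no-enzyme and no-compound control wells.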
The depositor's hits bear a star; ? = inconclusive; nt = not tested or not shown; [ ] = another dose, or the depositor's remark. Unless noted, calls come from the whole dose curve; as a rule, active = well fitted curve in the direction sought with a large enough effect; inconclusive = small, poorly fitted or top-dose-only effect, or another doubt; inactive = no such curve, though single readings can be large; an effect the other way counts as inactive or inconclusive. Unless noted, % is set by controls: 0 for no effect and ±100 for the full control effect.

SMILES	FMDV antiviral	AmpC detergent	HCMV inh	HCV inhibitor	AmpC inh no detg
CCCS(=O)(=O)NC(=O)C1(C)CCN(C(=O)Cc2ccc3ccccc3c2)C1 (centres undefined)	-7%	nt	19	nt	nt
Cc1ccc(N2C(=O)[C@@H]3[C@H](C2=O)[C@H]2C=C(C(=O)c4ccccc4)C=CN2[C@@H]3C(=O)c2ccc(Cl)cc2)cc1	-11%	-11%	4	-4%	-33%
O=C(NC1CCN(Cc2ccccc2)CC1)c1cn(-c2ccccc2)nc1-c1cccnc1	-19%	?	-25	-17%	-5%
O=C(CN1C(=O)c2ccccc2S1(=O)=O)c1ccc(Cl)cc1Cl	2µM*	nt	-91*	18%	nt
Cc1ccc(NC(=O)C2CCN(C(=O)c3cnn(-c4ccccc4)c3-n3cccc3)CC2)cc1	-1%	14%	-16	nt	nt
O=C(N/N=C/c1ccc(O)cc1)c1cc(-c2ccccc2)nc2ccccc12	17%	2%	-76*	-14%	-53%
CCc1ccc(/C=C2\SC(=S)N(CCCC(=O)N3CCN(C)CC3)C2=O)cc1	15%	nt	-101*	nt	nt
O=C(O)c1cccc(Nc2nc(-c3cccnc3)nc3ccccc23)c1	-13%	-9%	-30	18%	-28%
COc1cc(/C=N/Nc2nc(-c3ccc(S(=O)(=O)N(C)C)cc3)cs2)ccc1O	35µM*	-1%	-65*	?	-42%
O=C(NCc1ccc(F)cc1)C1CCN(c2ncnc3c2nc2n3CCCCC2)CC1	-23%	24%	18	nt	nt
COc1cccc(NC(=O)Cn2c(=O)n(-c3ccc(Cl)cc3)c(=O)c3oc4ccccc4c32)c1	30%	-6%	18	nt	nt
Cc1cc(NC(=O)NC(=O)c2ccccc2NC(=O)C(C)N)ccc1Oc1ncc(Br)cn1 (centres undefined)	15%	nt	-83*	-23%	nt
O=C(Nc1ccc(F)cc1)c1oc2ccccc2c1NC(=O)C1CC1	-27%	0%	-60*	-6%	-28%
NC(=O)c1cccc(-c2ccc3c(c2)N(CC2CC2)C(=O)COC3)c1	nt	nt	30	nt	nt
CCN(CC)C(=S)Nc1ccc(Cl)c(Cl)c1	48%	?	-66*	?	-20%
CC1=CC(=Nc2c(C)n(C)n(-c3ccccc3)c2=O)C=CC1=O	nt	0%	nt	nt	-17%
O=C(NCCc1nnc2n1CCN(Cc1ccc(F)cc1)CC2)c1ccco1	-7%	nt	nt	nt	nt
Cc1ccc(NC(=O)c2cc(N3C(=O)C4CC=CCC4C3=O)ccc2N2CCOCC2)cc1Cl (centres undefined)	-19%	-9%	nt	-9%	31%
Cc1cc(OCC(=O)NCCc2ccc(S(N)(=O)=O)cc2)c2c(C)cc(=O)oc2c1	-7%	-8%	32	-1%	-21%
CCN(CC)C(=O)c1cccc(-c2csc(C(C)(O)c3cccc(F)c3)n2)c1 (centres undefined)	25µM*	nt	?	nt	nt
Cc1ccc(-n2cccc2C(=O)NS(=O)(=O)c2ccc(C)cc2)cc1	-1%	-4%	68	-7%	-37%
Cc1nnsc1S(=O)c1ccc(F)cc1 (centres undefined)	?	-2%	-69*	-1%	-9%
CN(C)Cc1ccccc1Sc1cccc2ccccc12	?	8%	-22	?	33%
CCN(CC)C(=O)C1CCCN(C/C=C/c2ccccc2)C1 (centres undefined)	?	0%	-2	19%	0.28µM*
O=[N+]([O-])c1cc2c(cc1/C=N\NS(=O)(=O)c1ccccc1)OCO2	nt	-4%	-84*	8%	-7%
SMILES	FMDV antiviral	AmpC detergent	HCMV inh	HCV inhibitor	AmpC inh no detg
Cc1cc(C(=O)N/N=C/c2c(C)nn(-c3ccccc3)c2C)n[nH]1	7%	4%	13	-10%	-10%
CC(=O)OCCN(CCCn1c(-c2ccncc2)nc2ccccc21)c1nc(CN2CCCCC2)cs1	-10%	-7%	28	2.5µM*	31%
CN1CCN(Cc2ccc(Sc3ccc(Cl)cc3)c([N+](=O)[O-])c2)CC1	-26%	1%	-71*	?	19%
CC(=O)[C@@]1(O)CC[C@H]2[C@@H]3C[C@H](C)C4=CC(=O)CC[C@]4(C)[C@H]3CC[C@@]21C	28µM*	?	?	?	22%
c1ccc(Oc2cccc(OCCCCN3CCCC3)c2)cc1	-21%	-20%	?	10µM*	21%
COc1ccc(-c2nnc(C3CCN(S(=O)(=O)c4cccc(Cl)c4)CC3)o2)cc1	-22%	-8%	-94*	nt	nt
CCC(=Nc1ccc2c(c1)CCC2)c1c(O)n(C2CCCCC2)c(=O)[nH]c1=O	-5%	-11%	-85*	1%	-31%
CC1CCN(C(=O)CSc2nc3c(c(=O)n2C)SC(C)C3)CC1 (centres undefined)	-18%	9%	1	-21%	3%
COc1cc(-c2ccc(Nc3ccccc3C(=O)O)c(OC)c2)ccc1Nc1ccccc1C(=O)O	-23%	2%	-68*	3%	-57%
COC(=O)[C@]1(C)CC[C@@]2(C)CC[C@@]3(C)C4=CCc5c(cc(O)c(O)c5C)[C@]4(C)CC[C@@]3(C)C2C1 (some centres undefined)	20µM*	nt	nt	nt	nt
S=C(NCCc1ccccc1)Nc1ccccc1Cl	35%	-4%	-64*	-24%	-29%
Oc1ccccc1N1CCN(c2ncnc3scc(-c4ccccc4)c23)CC1	-19%	?	-22	?	-11%
COc1ccc(Nc2cc(C)c3cc(NC(=O)Cc4ccc(Cl)cc4)ccc3n2)cc1	-25%	1%	-22	nt	nt
Cc1ccsc1C(=O)Nc1cc(C(C)(C)C)nn1-c1ccccc1	-19%	-7%	-110*	?	-5%
COc1ccccc1-n1cnnc1SCC(=O)Nc1cc(C(C)(C)C)nn1-c1ccccc1	-27%	-7%	?	?	96%
COc1cccc(Cn2cccc(NC(=O)Nc3ccccc3C)c2=O)c1	?	-2%	-17	10µM*	-17%
Cc1cccc(NC(=O)COc2ccc(Br)cc2/C=N/O)c1	0%	2%	24	35µM*	-4%
O=C(Nc1ccc(Cl)cc1)Nc1nnc(-c2ccncc2)s1	?	-12%	-67*	?	-21%
Cc1cccc(C(=O)NC(=S)NNC(=O)c2cccs2)c1	-12%	4%	?	1%	?
CC(=O)c1ccccc1-c1ccc2c(c1)CC(CNC(=O)c1cc(C)on1)O2 (centres undefined)	-26%	nt	nt	nt	nt
CCCN(CC(=O)Nc1ccccc1OC)C(=O)CSc1ccc(Br)cc1C	-22%	?	3	10µM*	-1%
O=C(Nc1nc2ccccc2[nH]1)c1ccc([N+](=O)[O-])cc1	25%	-5%	11	1%	-23%
